This passage reports outcome, max response and Potency results from PubChem BioAssay (NCATS).

Inconclusive results are not listed. Activity calls are given as the source filed them. Unless noted, the call rests on the fitted dose curve; in most records, active means well fitted curve in the direction sought with a large enough effect; inconclusive means small, poorly fitted or top-dose-only effect, or another doubt; inactive means no such curve, though single readings can be large; an effect the other way counts as inactive or inconclusive.

Test [1] deals with Peroxisome proliferator-activated receptor delta (Homo sapiens) (UniProt Q03181). The test can be described thus: qHTS assay for small molecule agonists of peroxisome proliferator-activated receptor delta signaling (AID 588534; calls by dose curve;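 further: 0% = DMSO basal wells and 100% = positive control agonist at 10 µM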). In a few lines:
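Cells carrying a PPAR-delta beta-lactamase reporter were treated with compounds for 18 h at 37 °C in agonist mode. CCF4 fluorescence was read after 2 h; EC50 and efficacy from Hill fits.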

Test [2] is described as follows: qHTS assay for small molecule antagonists of peroxisome proliferator-activated receptor delta signaling (AID 588535; active means well fitted inhibition curve with a large enough effect in the signal ratio, with a control signal flat, not every such curve was filed as active; the % refers to the signal ratio;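 on max response: cells co-treated with a PPAR-delta agonist as stimulator during compound exposure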). Particulars: HEK293T PPARd-UAS-bla, beta-lactamase FRET ratio, 18 h; 460 nm channel. In a few lines: (§1)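 Antagonist-mode beta-lactamase reporter (GeneBLAzer PPAR-delta-UAS-bla) in HEK293T cells, 2% charcoal/dextran FBS, 4000 cells/well. Compound titrations, 18 h at 37 C; CCF4 ratio read, IC50 and efficacy from Hill fits.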
Background: In qHTS, concentration-response curves come from the screen itself.

Test [3] has as its target Peroxisome proliferator-activated receptor delta (Homo sapiens) (UniProt Q03181). The test is described as above. In short, it runs like this: as §1
For test [4], the target named is Peroxisome proliferator-activated receptor gamma (Homo sapiens) (UniProt P37231). The experiment in a line: qHTS assay for small molecule antagonists of peroxisome proliferator-activated receptor gamma signaling (AID 588537; active means well fitted inhibition curve with a large enough effect in the signal ratio, with a control signal flat, not every such curve was filed as active; the % refers to the signal ratio;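 further: reporter cells co-stimulated with 50 nM rosiglitazone agonist during compound treatment; % of control where 0% means no effect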). In a few lines:
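PPARγ-UAS-bla HEK293 cells (3000/well) in 1% charcoal/dextran-stripped FBS are treated with compound, then stimulated with 50 nM rosiglitazone for 16 h at 37 °C. Read-out is CCF4 β-lactamase fluorescence after 2 h at RT. IC50 comes from Hill fits normalised to rosiglitazone and DMSO.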

Test [5] concerns the target Vitamin D3 receptor (Homo sapiens) (UniProt P11473). The test can be described thus: qHTS assay for small molecule antagonists of vitamin D receptor signaling (AID 588541; calls by dose curve;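 further: receptor activated by calcitriol during compound treatment; on the % scale 0 is the no-effect control and ±100 the full control effect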). In short, it runs like this: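 VDR-UAS-bla HEK293T cells in 2% charcoal-stripped FBS were stimulated with 1-alpha,25-dihydroxyvitamin D3 (3 nM final) plus compound for 16 h at 37 C. The beta-lactamase CCF4 readout was normalized to 50 nM agonist and DMSO, and Hill fits gave IC50.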

For test [6] the target is unchanged. The experiment in a line: qHTS assay for small molecule agonists of vitamin D receptor signaling (AID 588543; calls by dose curve;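 further: 0% = DMSO basal and 100% = reference agonist control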). In short, it runs like this: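 Measured: β-lactamase reporter activity (CCF4, 405 nm excitation, 460/530 nm emission) in HEK293T VDR-UAS-bla cells after 16 h compound exposure at 37 °C. Normalization against 50 nM 1α,25-dihydroxyvitamin D3 and DMSO; Hill-fit EC50.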

In a further test the test system is 7G8. The experiment in a line: qHTS profiling for inhibitors of Plasmodium falciparum proliferation (AID 504749). Further: nearly all actives have a fitted effect of over 60% in size. Further: potency means the concentration at half of the fitted maximal effect.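 On activity, negative = inhibition: 0% = DMSO vehicle and full inhibition = artemisinin control.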 Particulars: P. falciparum in erythrocytes, SYBR Green DNA, 72 h; series mostly up to 28.7 µM. In short, it runs like this:
(§2)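 P. falciparum-infected erythrocytes (0.3% parasitemia, 2.5% hematocrit) incubated with compound 72 h at 37 C, 5% CO2. Parasite DNA detected by SYBR Green after lysis, overnight at room temperature; normalised to 0.29 uM artemisinin and DMSO.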

Another test concerns DIV17. The description is as above. Particulars: P. falciparum in erythrocytes, SYBR Green DNA, 72 h; series mostly up to 28.7 µM. In short, it runs like this: as §2
The next test relates to TAB109. The test is described as above. Particulars: P. falciparum in erythrocytes, SYBR Green DNA, 72 h; series mostly up to 28.7 µM. In short, it runs like this:
as §2

In the next test the test system is W2. The description is as above. Particulars: P. falciparum in erythrocytes, SYBR Green DNA, 72 h; series mostly up to 28.7 µM. In short, it runs like this: as §2
Test [7] is described as follows: S16 Schwann cell PMP22 intronic element firefly luciferase assay (AID 624032). Further: nearly all actives have a fitted effect of over 30% in size. Further: potency means the concentration at half of the fitted maximal effect. In short, it runs like this:
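Rat S16 Schwann cells stably carrying firefly luciferase driven by a PMP22 intronic element, in 10% FBS, treated 24 h at 37 C. ONE-Glo luminescence normalized to PTC124 control and DMSO (0%); curves classed by r2, magnitude and activity.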

A short description of test [8]: S16 Schwann cell PMP22 intronic element beta-lactamase assay (AID 624044; calls by dose curve;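 further: 0% = DMSO and -100% = potassium clavulanate positive control; nearly all actives have a fitted effect of over 15% in size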). Particulars: S16 rat Schwann cells, PMP22 element beta-lactamase FRET, 24 h; ratio activity, negative = inhibition: at 38.3 µM (top of the series). In short, it runs like this:
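Rat S16 Schwann cells with beta-Lac driven by a PMP22 intronic element, compound-treated 24 h at 37 °C. LiveBLAzer FRET B/G read: 460 nm normalized to potassium clavulanate vs DMSO; 535 nm FRET as viability; concentration-effect curves classified.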

Test [9] is described as follows: Inducers of the Endoplasmic Reticulum Stress Response (ERSR) in human glioma: Validation (AID 504836). Further: 0% is about no effect. In short, it runs like this: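 Stably transfected U87-MG glioma cells carrying a GRP78-based luciferase sensor; 16 h compound incubation. Luminescence end-point read 10 min after Bright-Glo addition at room temperature.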

Chain of Vitamin D3 receptor (Homo sapiens) (P11473 whole entry, looked up): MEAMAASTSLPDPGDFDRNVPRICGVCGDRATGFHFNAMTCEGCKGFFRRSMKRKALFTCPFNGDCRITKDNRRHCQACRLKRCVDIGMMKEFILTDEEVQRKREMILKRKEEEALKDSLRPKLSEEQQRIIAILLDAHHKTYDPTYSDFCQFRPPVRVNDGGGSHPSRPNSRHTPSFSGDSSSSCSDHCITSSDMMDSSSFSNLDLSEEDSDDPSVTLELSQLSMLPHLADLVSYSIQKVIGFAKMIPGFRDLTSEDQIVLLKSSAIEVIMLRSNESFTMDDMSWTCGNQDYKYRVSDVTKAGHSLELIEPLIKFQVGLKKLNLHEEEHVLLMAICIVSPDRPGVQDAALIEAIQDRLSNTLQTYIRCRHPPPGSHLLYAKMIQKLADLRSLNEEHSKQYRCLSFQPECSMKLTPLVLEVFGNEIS
Chain of Peroxisome proliferator-activated receptor delta (Homo sapiens) (Q03181 whole entry, looked up): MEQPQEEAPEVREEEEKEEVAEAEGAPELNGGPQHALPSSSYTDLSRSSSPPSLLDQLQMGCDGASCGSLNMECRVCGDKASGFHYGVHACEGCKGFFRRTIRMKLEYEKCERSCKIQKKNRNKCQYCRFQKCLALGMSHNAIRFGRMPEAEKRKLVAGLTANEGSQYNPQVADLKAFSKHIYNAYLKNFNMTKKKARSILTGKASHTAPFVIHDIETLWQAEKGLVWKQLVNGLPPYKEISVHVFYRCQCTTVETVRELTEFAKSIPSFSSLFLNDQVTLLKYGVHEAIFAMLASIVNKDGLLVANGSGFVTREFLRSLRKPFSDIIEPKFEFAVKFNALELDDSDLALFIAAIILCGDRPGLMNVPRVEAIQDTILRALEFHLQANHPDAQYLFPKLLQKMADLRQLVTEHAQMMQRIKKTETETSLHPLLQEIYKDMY
Chain of Peroxisome proliferator-activated receptor gamma (Homo sapiens) (P37231 whole entry, looked up): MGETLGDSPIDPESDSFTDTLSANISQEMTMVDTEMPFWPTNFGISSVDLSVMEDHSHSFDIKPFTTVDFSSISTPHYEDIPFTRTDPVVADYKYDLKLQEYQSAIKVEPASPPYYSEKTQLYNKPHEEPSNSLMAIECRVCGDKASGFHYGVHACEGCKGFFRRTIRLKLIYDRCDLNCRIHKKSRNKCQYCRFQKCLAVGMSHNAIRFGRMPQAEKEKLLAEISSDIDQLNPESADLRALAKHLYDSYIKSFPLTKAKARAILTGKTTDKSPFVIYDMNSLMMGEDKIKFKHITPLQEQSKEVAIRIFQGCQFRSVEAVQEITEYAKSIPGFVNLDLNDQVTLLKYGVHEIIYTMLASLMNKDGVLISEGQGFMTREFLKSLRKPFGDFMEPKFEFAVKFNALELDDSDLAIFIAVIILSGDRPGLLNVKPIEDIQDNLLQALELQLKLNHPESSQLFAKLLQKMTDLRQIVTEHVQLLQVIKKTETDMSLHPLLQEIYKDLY

On to `C#CCN1CC(=O)N(COC(=O)[C@@H]2[C@@H](C=C(C)C)C2(C)C)C1=O`, for which the result in test [1] and in [6] was inactive. The max response in [2] is -9.7%. In addition, the Potency entry (in test [3]; in [4]; in [5]; with 7G8; in the test on DIV17; with TAB109) was “inactive” throughout. For the same molecule, the Potency result in the test on W2 is “inactive”.
`CCN(CC)C(=O)N[C@@H]1C=C2c3cccc4[nH]cc(c34)C[C@H]2N(C)C1`: the Potency result in [7] and in test [8] was “inactive” each time. Further, the Potency with 7G8 is 8.91 µM (active); in the test with DIV17, 10.7 µM (active); in the test on W2 it was 5.36 µM (active).
Take `NC(Cc1ccc(Oc2cc(I)c(O)c(I)c2)c(I)c1)C(=O)O` (stereo not given): the Potency entry (in test [7]; with 7G8; with DIV17; with TAB109) was “inactive” each time.
As for `CC(C)CCC(=O)OC1CCC2C3CCC4=CC(=O)CC[C@]4(C)C3CC[C@]12C` (stereo not given in full), the Potency with 7G8 was 10 µM (active). Further, in the test with DIV17, the Potency entry is “inactive”.
As for `O=C1CC2OCC=C3CN4CCC56c7ccccc7N1C5[C@H]2[C@H]3C[C@H]46` (stereo not given in full) (tested in a mixture with another compound), in [7], the Potency entry was “inactive”.
For the molecule `C=CC[C@]1(O)CCC2C3CCC4=CCCCC4C3CCC21C` (stereo not given in full), the Potency in test [7] was 22.8 µM (active). Also, the Potency entry (in [8]; in the test on DIV17; in the test on TAB109) was “inactive” throughout.
Take `CCC(=O)OC1(c2ccccc2)CCN(C)CC1C` (stereo not given): the Potency entry in test [7] was “inactive”. In addition, the Potency in the test on W2 is 3.79 µM (active).
In the case of `COc1ccccc1N1CCN(CCN(C(=O)c2ccc(I)cc2)c2ccccn2)CC1`, the outcome in test [9] was inactive.
For `CC12CCC3C4CCC(=O)C(O)=C4CCC3C1CCC2OC(=O)CCC1CCCC1` (stereo not given), the Potency result (in [7]; with DIV17; in the test with TAB109) was “inactive” throughout.
In the case of `CN(C)C1C(=O)C(C(N)=O)C(=O)C2(O)C(=O)C3C(=O)c4c(O)cccc4C(C)(O)C3C(O)C12` (stereo not given), the Potency result in [7] and in test [8] was “inactive” throughout. Further, the Potency with W2 was 6.75 µM (active).
Consider `CC#CCOC(=O)c1c(C)nc2sc3c(c2c1N)CCC(O)C3` (stereo not given), for which the call in [9] was inactive.
In the case of `CCCC(C)C1(CC)C(=O)NC(=S)NC1=O` (stereo not given), the Potency result (in test [7]; in [8]; with DIV17; in the test on TAB109) was “inactive” each time. In addition, the Potency with W2 was 9.53 µM (active).
Consider `C#C[C@]1(O)CC[C@H]2[C@@H]3CCC4=CC(=O)CCC4(C)[C@H]3CCC21C` (stereo not given in full), for which the Potency entry (in [7]; with DIV17; in the test on TAB109; in the test on W2) was “inactive” each time.
In the case of `CN(C)[C@@H](Cc1ccccc1)c1ccccc1`, the Potency result (in test [7]; in the test with TAB109) was “inactive” in each case. Further, the Potency in the test on W2 was 4.78 µM (active).
As for `C[C@]12CCC3C(CCC4=C(Cl)C(=O)CC[C@@]43C)C1CCC2O` (stereo not given in full), the Potency result with DIV17 and in the test on W2 was “inactive” throughout.
On to `COC(=O)C1C(OC(=O)c2ccccc2)CC2CCC1N2C` (stereo not given), for which the Potency result (in test [7]; in the test on 7G8; in the test with DIV17; with TAB109; with W2) was “inactive” in each case.
For `CCC/C=C/C=C/C(=O)OC1/C(=C/C(=O)OC)CC2CC(C(C)O)OC(=O)CC(O)CC3CC(OC(C)=O)C(C)(C)C(O)(CC4C/C(=C/C(=O)OC)CC(/C=C\C(C)(C)C1(O)O2)O4)O3` (stereo not given), in test [7], the Potency entry is “inactive”. For the same molecule, the Potency in the test with 7G8 was 0.708 µM (active); in the test on DIV17 it was 0.953 µM (active); with TAB109, 2.51 µM (active); in the test with W2, 0.953 µM (active).
As for `CC(C)=CC1C(C(=O)OCc2coc(Cc3ccccc3)c2)C1(C)C` (stereo not given), the outcome in test [1] and in test [6] was inactive. Besides, the max response in [2] was -29.1%. The Potency result (in [3]; in test [5]; in test [7]; with TAB109) was “inactive” in each case.
As for `CC(=O)[C@H]1CC[C@H]2C3CC[C@H]4C[C@H](O)CC[C@]4(C)C3CC[C@]12C` (stereo not given in full), the Potency entry (in test [7]; in test [8]; with DIV17; in the test with TAB109) was “inactive” throughout.
Consider `CC(=O)Oc1ccc2c3c1OC1[C@@H](OC(C)=O)C=C[C@H]4[C@H](C2)N(C)CC[C@]314` (stereo not given in full), for which the Potency result (in test [7]; in the test with TAB109; with W2) was “inactive” in each case.
In the case of `C=CCc1cccc(C=NNC(=O)CN2CCN(Cc3ccccc3)CC2)c1O`, the call in test [9] was inactive.
